# Shiga inhibitor = Shiga toxin inhibition; Vero cells, Shiga toxin protein synthesis inhibition reporter; inhibition, % at 38.7 µM; actives 9.2% (n = 290,000); in the data active means inhibition mostly above about 28%, no sharp cut-off; inactive means mostly below about 43%; further: 0% is about no effect
# NS1 function inh = inhibitors of influenza NS1 protein function; Potency, µM (doses to about 46.1 µM), without a hit: at the highest dose activity, positive = more growth; actives 0.4% (n = 270,000); further: potency means the concentration at half of the fitted maximal effect; actives are rising curves; nearly all actives have a fitted effect of over 50% in size
#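 Compounds were scored for reversing the slow growth caused by influenza A NS1 in S. cerevisiae, measured by optical density at 600 nm. Assay medium contained 2% galactose at pH 6.0; NS1-free yeast of the same strain were the positive control.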
# TbPYK inhibitor = blocks Trypanosoma brucei pyruvate kinase | Q57TT1 | TbPYK enzyme, Kinase-Glo Plus ATP luminescence, 45 min | Potency, µM (top dose mostly 76.8 µM), without a hit: at the highest dose activity, negative = inhibition, usual class: inhibitors | actives 0.12% (n = 410,000) | AID 624173; active means well fitted curve in the direction sought with a large enough effect; inconclusive means small, poorly fitted or top-dose-only effect, or another doubt; inactive means no such curve, though single readings can be large; an effect the other way counts as inactive or inconclusive; further: potency means the concentration at half of the fitted maximal effect; on the % scale 0 is the no-effect control and ±100 the full control effect; nearly all actives have a fitted effect of over 50% in size
#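 ADP (130 uM final) triggers the TbPYK reaction after compound addition; incubation is 45 min at room temperature. Kinase-Glo Plus is then added and luminescence imaged. Normalized data are fitted to concentration-effect curves.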
# SARS PLP yeast = SARS-CoV PLP inhibition in yeast. S. cerevisiae expressing SARS-CoV PLpro, growth rescue. Potency, µM (highest dose often 32.9 µM), for the others: top-dose activity, positive = growth rescue, hits mostly activators. actives 0.19% (n = 330,000). AID 485353; further: potency means the concentration at half of the fitted maximal effect; 0% is about no effect; nearly all actives have a fitted effect of over 55% in size
# Cycloheximide cs = counter-screen hit for Shiga toxin inhibitors, cycloheximide; cell reporter, cycloheximide protein synthesis inhibition counterscreen; actives 12% (n = 300,000); AID 2314; max response, %; in the data active means max response mostly above about 13%, no sharp cut-off; inactive means mostly below about 14%; further: read at 38.3 µM for the half of the compounds with a filed dose; 0% is about no effect
# LmPK inhibitor = LmPK (Leishmania mexicana) enzyme inhibition | AID 1721 | Potency, µM (doses to about 57.5 µM), for inactives: at the highest dose activity change, negative = inhibition, usual class: inhibitors | actives 0.37% (n = 290,000) | purified LmPK, Kinase-Glo ATP luminescence, 1 h; active means well fitted curve in the direction sought with a large enough effect; inconclusive means small, poorly fitted or top-dose-only effect, or another doubt; inactive means no such curve, though single readings can be large; an effect the other way counts as inactive or inconclusive; further: potency means the concentration at half of the fitted maximal effect; on the % scale 0 is the no-effect control and ±100 the full control effect
# Target sequence (Q27686 whole entry, looked up): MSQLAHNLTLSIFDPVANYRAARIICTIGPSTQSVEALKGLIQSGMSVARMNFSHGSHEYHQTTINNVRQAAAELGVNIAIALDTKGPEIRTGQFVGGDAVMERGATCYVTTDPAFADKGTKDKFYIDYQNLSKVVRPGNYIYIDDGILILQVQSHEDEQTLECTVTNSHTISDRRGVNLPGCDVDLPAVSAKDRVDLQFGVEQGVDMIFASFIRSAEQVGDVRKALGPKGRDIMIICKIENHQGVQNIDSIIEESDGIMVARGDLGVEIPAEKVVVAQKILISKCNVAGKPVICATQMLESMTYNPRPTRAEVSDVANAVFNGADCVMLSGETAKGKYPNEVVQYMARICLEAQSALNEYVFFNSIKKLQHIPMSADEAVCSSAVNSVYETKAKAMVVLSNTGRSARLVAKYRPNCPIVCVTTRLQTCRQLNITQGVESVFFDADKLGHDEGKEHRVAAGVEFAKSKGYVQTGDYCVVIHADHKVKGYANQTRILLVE
#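 Purified LmPK (0.1 nM) with 0.5 mM PEP and 0.1 mM ADP in imidazole buffer pH 7.2 with MgCl2/KCl, 1 h at room temperature. ATP formed was read by luciferase luminescence and normalized to no-enzyme and uninhibited controls.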
# The depositor's hits bear a star; ? = inconclusive; nt = no result shown; [ ] = another dose, or the depositor's remark. The sample as a whole holds a higher share of hits than the screen did. Unless noted, the call rests on the fitted dose curve.
SMILES,Shiga inhibitor,NS1 function inh,TbPYK inhibitor,SARS PLP yeast,Cycloheximide cs,LmPK inhibitor
O=C(c1cccn1-c1nnc(N2CCCC2)s1)N1CCN(c2ccc(F)cc2)CC1,nt,nt,-0.3%[15.4 µM],nt,nt,nt
O=C1CN(C(=O)c2cccc(Br)c2)C(c2ccccc2)c2cc(Cl)ccc2N1 (centres undefined),nt,nt,-2.3%,nt,nt,nt
O=C(COC(=O)c1ccco1)NC1CCCCC1,17.0,-2.7%,1.8%,-0.1%,22.3*,3.6%
COC(=O)c1cccc(NC(=O)CSCc2ccccc2)c1,16.2,-14.1%,0.3%,1.6%,19.0*,-1.3%
COc1ccc(NC(=O)CN2CCC(C)CC2)cc1,29.8*,6.1%,2.2%,4.2%,15.8*,2.7%
Cc1cc(C(=O)Nc2cc(C(C)(C)C)on2)c(C)o1,47.8,3.4%,2.4%,-0.3%,38.6*,-25.2%
CCCNC(=O)c1cc(C2CCCN(C(=O)C3CC3)C2)on1 (centres undefined),nt,nt,-2.4%,nt,nt,nt
O=c1cc(-c2ccccc2)nc2cc(-c3ccc(F)cc3)[nH]n12,nt,nt,-12.1%,nt,nt,nt
COc1nc(=O)n(C2CCCO2)cc1C (centres undefined),nt,nt,3.0%,nt,nt,nt
CC(=O)Nc1ccc(S(=O)(=O)N2CCN(c3cc(C(F)(F)F)ccn3)CC2)cc1,13.3,2.5%,-4.2%,0.0%,-2.0,0.8%
CN(C(=O)c1ccccn1)c1nnc(-c2ccncc2)s1,nt,4.3%,nt,nt,nt,nt
CCN1C(=O)CC(N2CCN(c3ccc(C(=O)c4ccccc4)cc3)CC2)C1=O (centres undefined),105.8*,-9.7%,-3.6%,nt,63.9*,-3.5%
COc1ccc(OCc2cc(C(=O)N3CCCCCC3)no2)c(Cl)c1,67.7*,-33.0%,-1.7%,-6.9%,46.8*,-12.2%
CC(C)CC(=O)NC(=S)Nc1ccccn1,44.1,-11.6%,7.6%,?,26.0*,1.8%
Cc1nn(C)cc1S(=O)(=O)Nc1ccc2c(c1)OCCO2,69.3*,0.3%,-1.9%,0.3%,71.6*,0.1%
Nc1ncc(Br)cc1N=Cc1ccccc1,27.3*,-18.7%,-4.9%,11.4%,74.7*,-2.8%
CCOC(=O)N1CCN(C(=O)c2nn(-c3cc(OC)cc(OC)c3)c(=O)c3ccccc23)CC1,-2.0,-16.5%,nt,-4.8%,9.1,-1.5%
CCN(CC)c1ccc(-c2nc3cnccc3n2C)cc1,135.2*,-16.3%,-6.9%,?,32.6*,-4.9%
COCCCNC(=O)C1CCN(Cc2nc(-c3ccc(OC)c(OC)c3)oc2C)CC1,nt,nt,-1.6%,nt,nt,nt
C[n+]1cccc(C2C(C#N)=C(N)Oc3c2ccc2ccccc32)c1 (centres undefined),75.7*,6.2%,-3.1%,3.6%,50.5*,-3.6%
COCCNC(=O)C1(C)CCCN(C(=O)c2ccccc2OC)C1 (centres undefined),nt,nt,-7.3%,nt,nt,nt
Cc1ccc(NC(=O)Cc2ccc(-c3ccccc3)cc2)nc1,50.2,-2.0%,-1.5%,-5.8%,-2.6,-1.6%
O=C(/C=C/c1c(Cl)cccc1Cl)n1cccn1,13.9,-25.6%,3.0%,-41.4%,9.8*,-9.6%
O=C(NC(NC(=S)Nc1cccc(C(=O)O)c1)C(Cl)(Cl)Cl)OCc1ccccc1 (centres undefined),29.2,?,4.8%,8.0%,18.6*,-0.6%
Cc1ccc(-c2onc3ccc(C(=O)O)cc23)cc1,179.7*,-34.0%,-1.0%,-1.9%,91.6*,-4.5%
SMILES,Shiga inhibitor,NS1 function inh,TbPYK inhibitor,SARS PLP yeast,Cycloheximide cs,LmPK inhibitor
COc1ccc(N/C=C2/Sc3ccccc3NC2=O)cc1,87.9*,nt,-20.2%,0.0%,44.2*,3.5%
COc1cccc(CCNC(=O)c2cc(COc3c(F)cccc3F)on2)c1,-2.5,-50.2%,6.0%,-8.4%,16.2*,-1.3%
CCOc1cc(NC(=S)Nc2ccccc2)c(OCC)cc1NC(=O)c1ccc(OC)cc1,10.2,?,2.4%,-11.1%,20.9*,-5.5%
CC(C(Sc1ccccc1N)c1ccccc1)[N+](=O)[O-] (centres undefined),60.6*,-34.0%,25.1µM*,-20.6%,32.3*,5.9%
CC(C)(C)NC(=O)C1(C)CCC(=O)N1CCCn1ccnc1 (centres undefined),nt,nt,-4.3%,nt,nt,nt
COc1cccc(CN(C(=O)COc2ccc(C)cc2)C2CCS(=O)(=O)C2)c1 (centres undefined),-3.7,-0.3%,3.6%,3.2%,-9.9,-0.2%
Nc1cccn2c(-c3ccc(Cl)c(Cl)c3)cnc12,91.8*,nt,-8.3%,-4.2%,74.0*,6.3%
CCC[C@@H]1CCCO[C@@](C(=O)NCCN2CCOCC2)(C(F)(F)F)C1,-1.6,nt,-0.6%,nt,5.6,nt
Cc1ccc(C(=O)c2sc3nsc(C)c3c2N)cc1,154.9*,5.3%,-9.4%,13.8%,86.3*,-2.0%
CCCNC(=O)c1ccc(COc2ccc(Cl)cc2)o1,-1.8,-51.8%,1.1%,-7.4%,6.2,-6.8%
Cc1n[nH]c(C)c1S(=O)(=O)Nc1ccc2c(c1)OCCO2,35.8*,-3.8%,-0.9%,5.7%,51.5*,2.9%
